Among the data in PubChem BioAssay (NCI) are growth values, retold here.

This is part of a sample that, as a whole, favours compounds with a hit. Of some 83,000 tested, about 20% had one in any assay.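 Values shown are percent growth following 48 h exposure of cells in 96-well plates to a single concentration of compound; below 10 was considered active.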 Unmarked numbers belong to inactive results. The source made the active and inactive calls.

The test relates to IGROV1 ovarian. As to the kind of experiment: NCI-60 one-dose screen, 48 h (100 = growth as untreated, 0 = no growth, -100 = all killed). The settings on record: 10 µM unless noted.
As for `O=c1oc2ccccc2cc1-c1csc(N=Nc2c(O)[nH]c3ccc(Cl)cc23)n1`, the growth was 107%.

Turning to `COc1cc2nc(SCc3cc(OC)c(OC)c(OC)c3)n(-c3ccccc3OC)c(=O)c2cc1OC`, the growth is 83.1%. Then `COc1ccc(-c2nc3sccn3c2/C=C/C(=O)c2cc(OC)c(OC)c(OC)c2)cc1OC`, with 34.1%. Under `COC(=O)c1c2c(c(C)[n+]([O-])c1C)C(=O)C=C(NCc1ccc(F)c(Cl)c1)C2=O` stands -55.2% (active); under `O=C(N/N=C/c1ccc(F)cc1)c1[nH]c2ccc(I)cc2c1-c1ccccc1`, 23.8%; under `Cc1nc2cc(Nc3nc(Nc4ccc(F)cc4)nc(N4CCCC4)n3)ccc2n1Cc1ccccc1`, -6.78% (active). Consider `COc1cc2oc(-c3ccc(O)cc3)cc(=O)c2c(O)c1I`, for which the growth is 114%.

On to `COC(=O)c1c2c(c(C)[n+]([O-])c1C)C(=O)C=C(NCc1ccc(Cl)cc1)C2=O`, for which the growth is -50.9% (active). Take `Cc1nc2cc(Nc3nc(Nc4ccc(F)cc4)nc(N4CCN(C)CC4)n3)ccc2n1Cc1ccccc1`: the growth is 24.6%. Under `COc1ccc(OC)c2ncccc12` stands 106%; under `COc1ccc(S(=O)(=O)ON=C2C=C(C)C(=O)C(C)=C2)cc1`, 95%; under `Oc1cccc(Nc2nc(-c3ccccn3)cs2)c1`, 100%. Then `O=C1c2c(c3c4cc(Br)ccc4[nH]c3c3ccc4ccccc4c23)C(=O)N1O`, with 70.2%; and `C=CC[P+](c1ccccc1)(c1ccccc1)c1ccccc1`, with 73.2%; and `COC(=O)c1c2c(c(C)[n+]([O-])c1C)C(=O)C=C(NCc1cccc(Cl)c1)C2=O`, with -53.9% (active). Under `COc1ccc(-c2[nH]ncc2Nc2cc(OC)c(OC)c(OC)c2)cc1` stands 43%; under `COc1ccc(-c2nc(Nc3ccc(F)cc3)nc(Nc3ccc4c(c3)nc(C)n4Cc3ccccc3)n2)cc1`, 36.4%; under `O=C(N/N=C(\CS(=O)(=O)c1ccccc1)c1cc2ccccc2oc1=O)c1ccccc1`, 109%.

On to `COc1ccc(C(=O)C2=CC(=O)C(=O)C2)cc1OC`, for which the growth is 99.3%. Under `Cc1ccc(S(=O)(=O)N2C/C(=C\c3cc(F)cc(F)c3)C(=O)/C(=C/c3cc(F)cc(F)c3)C2)cc1` stands -58.6% (active); under `Nc1nc(N)c(N=Nc2c(Br)cc(S(N)(=O)=O)cc2Br)c(N)n1`, 105%; under `Cc1ccc(-c2c3c(N)c4c(nc3nc3c2c(C)nn3-c2ccccc2)CCCC4)cc1`, 98.6%.

On to `COc1cc(-c2nc3ccccc3o2)cc(CN2CCN(c3ccccc3)CC2)c1O`, for which the growth is 86.8%.

`Cc1cccc2c(=O)c3c(sc12)c(NCCNCCO)nc1ccccc13`: the growth was 16.1%. As to `Nc1nc2c(s1)CCc1c-2c(Br)n(Cc2ccccc2)c1Br`, the growth is 104%.

As to `COC(=O)c1c2c(c(C)[n+]([O-])c1C)C(=O)C=C(NCc1cccc(OC)c1)C2=O`, the growth is -64% (active). On to `COc1ccc(-c2csc3c2-n2cccc2C3=O)cc1O`, for which the growth is 20.3%. Under `COc1ccc(-c2c(-c3cc4c(c(OC)c3OC)OCO4)noc2N)cc1` stands 46.3%; under `O=C(N/N=C(\CS(=O)(=O)c1ccccc1)c1cc2cc(Br)ccc2oc1=O)c1ccccc1`, 110%. Under `Cn1c(=O)c2c(-c3ccccc3F)n(-c3ccc4c(c3)OCO4)cc2n(C)c1=O` stands 101%; under `CN(C)C(=S)SCN1C(=O)c2ccc([N+](=O)[O-])cc2S1(=O)=O`, 104%; under `Cc1nn(-c2ccccc2)c2nc3nc4c(c(N)c3c(-c3ccc(Cl)cc3)c12)CCCC4`, 104%. Under `COc1cc(CNCCN2C(=O)c3ccc4c5c(ccc(c35)C2=O)C(=O)N(CCNCc2cc(OC)c(OC)c(OC)c2)C4=O)cc(OC)c1OC` stands -53.5% (active); under `O=C(O)c1ccccc1Oc1cc(-c2ccco2)nc(OCCBr)n1`, 106%; under `COc1cc(-c2ccc3cc(OC)c(OC)c(OC)c3c2)cc(OC)c1OC`, 68.6%.

Take `COc1cccc(-c2ccc3c(c2)C2CCN(Cc4ccccc4)C3C2)c1` (stereo not drawn): the growth is 59.9%. For the compound `COc1ccc(OC2=CC(=O)c3ccc(C)nc3C2=O)cc1`, the growth is 87.8%.

With `CC(=O)OC[C@]1(C)C=C2C(=O)[C@](C)(O)C3(CC3)C(C)=C2[C@H]1OC(C)=O`, the growth was 91.1%.
